Screening data as filed in PubChem.
sPLA2-III inh – Inhibits HGIII-sPLA2 liposome hydrolysis, primary screen. Q9NZ20. QFRET BODIPY PC-A2 liposome hydrolysis, fluorescence. inhibition, % at 12.2 µM. 370,000 tested, 0.56% active. AID 743126;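 active = inhibition above mean plus 3 SD of compounds lying within the high and low control bounds, cut at about 19% in these data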
OPRM1-OPRD1 ag – OPRM1-OPRD1 heterodimerization agonism. AID 504326. 340,000 tested, 0.3% active. activation, % at 9.3 µM. cells, luminescence; in the data active = activation above about 18%
HTR5A inv ctr – inverse agonist of human HTR5A in OPRM1-OPRD1 counter-screen; inhibition, % at 9.3 µM; P47898; 340,000 tested, 0.083% active; HTR5A cell line, luminescence, inverse agonism; in the data active = inhibition mostly above about 23%, no sharp cut-off; inactive = mostly below about 18%
Target sequence (P47898 whole entry, looked up): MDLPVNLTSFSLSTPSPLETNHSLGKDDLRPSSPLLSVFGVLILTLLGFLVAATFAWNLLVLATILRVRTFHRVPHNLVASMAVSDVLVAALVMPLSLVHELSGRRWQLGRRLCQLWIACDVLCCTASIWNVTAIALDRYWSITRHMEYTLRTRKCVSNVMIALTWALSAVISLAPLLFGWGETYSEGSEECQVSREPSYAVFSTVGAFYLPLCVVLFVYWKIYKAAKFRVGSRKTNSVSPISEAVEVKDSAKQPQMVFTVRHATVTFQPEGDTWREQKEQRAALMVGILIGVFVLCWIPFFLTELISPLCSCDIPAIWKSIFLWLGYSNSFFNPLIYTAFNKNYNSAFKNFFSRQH
OPRM1-OPRD1 inv – mu-delta opioid heterodimer inverse agonism | 340,000 tested, 0.21% active | AID 504357 | cell-based MOR-DOR heterodimer luminescence | inhibition, % at 9.3 µM; in the data active = inhibition above about 22%, passing the limit was not always enough
m5-HT2A agonist – mouse HTR2A agonism via beta-arrestin recruitment; P35363; CHO-K1 mHTR2A beta-arrestin complementation, luminescence; percent of 30 µM serotonin response; activation, % at 7.6 µM; 360,000 tested, 0.66% active;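 active = activation above a run cutoff, the mean activation of all tested compounds plus 3 SD, cut at about 14% in these data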
HTR5A ag ctr – HTR5A agonism, opioid heterodimer counter-screen | P47898 | HTR5A agonist assay, luminescence, cell-based | activation, % at 9.3 µM | 340,000 tested, 0.61% active | AID 504692; in the data active = activation mostly above about 9.5%, no sharp cut-off; inactive = mostly below about 7.6%
OPRM1 ag – OPRM1 agonism in mouse HTR2A counterscreen | shares compounds with m5-HT2A agonist | U2OS OPRM1 beta-arrestin PathHunter, luminescence; DMSO 0%, DAMGO 9.3 µM 100% | activation, % at 9.3 µM | 2,300 tested, 5.3% active;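 active = mean activation above the mean of DMSO-only wells plus 3 SD, cut at about 0.5% in these data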
HTR2A ag conf – mouse HTR2A agonism confirmed. shares compounds with m5-HT2A agonist. CHO-K1 PathHunter beta-arrestin recruitment, luminescence; DMSO 0%, 30 µM serotonin 100%. activation, % at 7.6 µM. 2,300 tested, 19% active. AID 624381;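 active = mean activation across triplicates above the hit threshold derived in the original primary screen, cut at about 15% in these data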
Hits are given with their value; 0 = inactive; - = not tested or not shown. In the library only some 2.2% were active in any assay of this set; here they are far more common.

SMILES	sPLA2-III inh	OPRM1-OPRD1 ag	HTR5A inv ctr	OPRM1-OPRD1 inv	m5-HT2A agonist	HTR5A ag ctr	OPRM1 ag	HTR2A ag conf
CC(C)Cc1nnc(NC(=O)c2cc(-c3ccncc3)nc3ccccc23)s1	0	0	0	0	15	0	0	0
CC(=O)CC[C@H]1CC[C@]2(CCCN(S(=O)(=O)C3CCCCC3)C2)O1	0	-	-	-	-	-	-	-
CCC[C@H]1[C@@H](NCc2cccs2)CC[C@@]23CCCN2C(=O)CCC[C@@H]13	0	-	-	-	-	-	-	-
COC(=O)c1cc(=O)n(Cc2ccc3c(c2)OCO3)c(=Nc2ccc(F)c(Cl)c2)s1	0	0	0	0	14.5	0	0	0
COc1cc2c3nnc(-c4ccc(F)cc4)c-3cn(Cc3ccccc3)c2cc1OC	0	0	0	0	25	0	0	0
Cc1ccc(C)c(NC(=O)c2ccc[n+](Cc3ccc([N+](=O)[O-])cc3)c2)c1	0	0	0	0	15.2	0	0	0
Cc1cc2c(c(=O)o1)[C@@]1(C(=O)N(C)c3c(Br)cccc31)C1=C(CCCC1=O)O2	0	-	-	-	-	-	-	-
Cc1nc(=O)c(-c2ccccc2)c(C)n1-c1ccccc1	0	0	0	0	0	0	-	-
Cc1cc(Cl)ccc1C(=O)C1CCCN(C(=O)c2cc(C(C)C)no2)C1 (stereo not given)	0	0	0	0	46	0	0	0
COC(=O)[C@]12C[C@H](CC(=O)NCc3ccc(OC)c(OC)c3)C(=O)N(Cc3cccc4ccccc34)C1=C[C@H](COCc1ccccc1)O[C@@H]2C	0	-	-	-	-	-	-	-
O=C(O)c1ccc2c(c1Nc1ccccc1)C(=O)c1ccccc1C2=O	0	0	0	0	27	0	0	0
COc1ccccc1CCn1cnc(-c2ccc(Br)cc2)c1CC(C)C	0	-	-	-	-	-	-	-
CCOc1ccc(/C=N/n2c(-c3n[nH]c4c3CCC4)n[nH]c2=S)cc1	0	-	-	-	-	-	-	-
NC(=O)C1CCCN(Cc2ccc3ccccc3c2)C1 (stereo not given)	0	0	0	0	0	0	-	-
FC(F)(F)c1cccc(CN2CCN(c3ncccn3)CC2)c1	0	0	0	0	20	0	0	66
Cc1ccccc1CN1CCCCC(NC(=O)C(C)(C)C)C1=O (stereo not given)	0	-	-	-	-	-	-	-
COc1ccc(OCC(O)Cn2c(=N)n(Cc3ccccc3)c3ccccc32)cc1 (stereo not given)	0	0	0	0	0	0	-	-
CN1C(=O)c2cccc3c(S(=O)(=O)Nc4ccc(O)c(C(=O)O)c4)ccc1c23	0	0	0	0	0	0	-	-
CN1CCc2cccc3c2[C@H]1Cc1ccc(O)c(O)c1-3	0	0	0	0	44.1	0	0	125.0
C[C@@H]1O[C@@H](n2c3ccc(Cl)cc3c3ccc4c5cc(Cl)ccc5[nH]c4c32)[C@H](O)[C@H](O)[C@H]1O	0	-	-	-	-	-	-	-
O=[N+]([O-])c1ccc(-c2cn(-c3ccccc3F)c(=S)[nH]2)cc1	0	0	0	0	0	0	-	-
CS(=O)(=O)N1c2ccccc2C[C@H]1Cc1cc2ccccc2o1	0	-	-	-	-	-	-	-
COC(=O)[C@H](Cc1ccccc1)N1CC(N2CCCC2)CS1(=O)=O (stereo not given in full)	0	-	-	-	-	-	-	-
C[C@H]1CN(S(=O)(=O)C(C)(C)C)[C@@H](CCO)/C1=C\CCO	0	-	-	-	-	-	-	-
Cc1n[nH]c(=O)nc1NCc1ccccc1Cl	0	0	0	0	0	0	-	-
SMILES	sPLA2-III inh	OPRM1-OPRD1 ag	HTR5A inv ctr	OPRM1-OPRD1 inv	m5-HT2A agonist	HTR5A ag ctr	OPRM1 ag	HTR2A ag conf
O=c1c2ccccc2c2ccccc2c(=O)n1Nc1ccccc1	0	-	-	-	20	-	0	0
Nn1c(SCC(=O)Nc2cccc3ccccc23)nnc1-c1n[nH]c2c1CCC2	0	-	-	-	-	-	-	-
CCC(c1nnnn1C(C)(C)C)N1CCN(C/C=C/c2ccccc2)CC1 (stereo not given)	0	-	-	-	15	-	0	38
O=C(Nc1cccc(C(=O)O)c1)/C(=C\c1ccccc1)NC(=O)c1ccccc1	0	0	0	0	18	0	0	0
O=C(Nc1ccc(F)cc1)C(c1cc2ccccc2o1)N1CCN(CC(=O)N2CCCC2)CC1 (stereo not given)	0	-	-	-	27	-	0	0
CCc1ccc(Nc2ccc3nonc3c2[N+](=O)[O-])cc1	0	0	0	0	0	0	-	-
N#CCC(=O)Nc1ccc(C(=O)OCC(=O)c2ccc3c(c2)NC(=O)CO3)cc1	0	0	0	0	25	0	0	0
COc1ccc2c3n(nc2c1)CCN=C3c1ccc(Cl)cc1	0	0	0	0	16.5	0	0	0
COC(=O)[C@H](CC(C)C)N(Cc1cn(Cc2ccc(C)cc2)nn1)S(=O)(=O)c1ccc(F)cc1Br	0	-	-	-	-	-	-	-
O=[N+]([O-])c1cccc(CN2CCN(c3ncccn3)CC2)c1	0	0	0	0	15	0	0	59
CN=c1scc(-c2ccc([N+](=O)[O-])cc2)n1/N=C/c1ccco1	0	0	0	0	0	0	-	-
COc1cccc(N2CCN(c3ncnc4c3[nH]c3ccccc34)CC2C)c1 (stereo not given)	0	-	-	-	-	-	-	-
N#CCN1CCCC(C(N)=O)C1 (stereo not given)	0	0	0	0	19	0	0	0
COC(=O)[C@]12C[C@H](CC(=O)NCc3cccc(C(F)(F)F)c3)C(=O)N(CCc3ccc(OC)c(OC)c3)C1=C[C@H](COCc1ccccc1)O[C@@H]2C	0	-	-	-	-	-	-	-
Cc1ccc(C(=O)N/C(=C/c2ccccc2)C(=O)NC(Cc2ccccc2)C(=O)O)cc1 (stereo not given)	0	0	0	0	16	0	0	42
O=C(NCc1ccccc1)[C@H]1CCCN1C(=O)[C@H]1CCCN1C(=O)c1ccccc1C(F)(F)F	0	-	-	-	-	-	-	-
Cc1nc(N2CCCC2)c2nnn(Cc3ccccc3Cl)c2n1	0	0	0	0	18	0	0	0
COC(=O)N/N=C/c1cc(Br)ccc1O	0	0	0	0	0	0	-	-
CC(=O)N1CCc2cc(S(=O)(=O)NC3CCN(C(=O)OCc4ccccc4)CC3)ccc21	0	-	-	-	-	-	-	-
CC/C(=N\NC(=O)C1CCCC1)c1ccc(Br)cc1	0	0	0	0	18	0	0	0
Fc1cccc(CN2CCN(c3ncccn3)CC2)c1	0	0	0	0	41	0	0	113
Cc1cccc(NC(=S)NCc2ccncc2)c1C	0	0	0	0	0	0	-	-
CN=c1scc(-c2ccc(F)cc2)n1/N=C/c1ccc(O)c(O)c1	0	0	0	0	16	0	0	85
